This is a sample that favours compounds with a hit; in the whole collection about 5.1% have one here.
KDM4E inh: blocks human JMJD2E demethylase activity; JMJD2E catalytic domain, FDH-coupled NADH fluorescence (FDH is formaldehyde dehydrogenase); Potency, µM (highest dose often 57.1 µM), for inactives: at the highest dose activity change, negative = inhibition, actives largely listed as inhibitors; 230,000 tested, 1.6% active; B2RXH2; AID 2147; active means well fitted inhibition curve with a large enough effect, not every such curve was filed as active; inconclusive means small, poorly fitted or top-dose-only effect, or another doubt; inactive means no such curve, though single readings can be large or run the other way;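 further: potency means the concentration at half of the fitted maximal effect; 0% = wells with enzyme and -100% = buffer wells without enzyme; nearly all actives have a fitted effect of over 50% in size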
Target sequence (B2RXH2 1-337 limits assumed): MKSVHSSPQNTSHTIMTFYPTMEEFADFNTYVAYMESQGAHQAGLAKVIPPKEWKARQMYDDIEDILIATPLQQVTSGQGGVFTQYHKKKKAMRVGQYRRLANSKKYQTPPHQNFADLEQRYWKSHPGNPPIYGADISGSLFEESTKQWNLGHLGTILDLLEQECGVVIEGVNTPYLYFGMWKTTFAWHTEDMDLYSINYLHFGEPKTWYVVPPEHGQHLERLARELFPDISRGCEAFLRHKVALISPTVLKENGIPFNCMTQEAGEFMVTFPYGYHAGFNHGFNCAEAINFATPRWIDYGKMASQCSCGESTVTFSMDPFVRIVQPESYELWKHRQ
Tau fluor counter: counter-screen for tau fibril formation inhibitors; tau K18 P301L Alexa594 fluorescence, heparin fibrillization; Potency, µM (top dose mostly 57.7 µM), for inactives: at the highest dose activity change, negative = decrease; 280,000 tested, 0.93% active; further: potency means the concentration at half of the fitted maximal effect; nearly all actives have a fitted effect of over 55% in size
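Human tau K18 P301L (15 uM unlabeled, 0.24 uM Alexa 594-labeled) in 100 mM sodium acetate pH 7 with 20 uM heparin, 6 hr at 37 C. ThT 30 uM added, 1 hr ambient; Alexa 594 FP and total fluorescence read at 555/632 nm.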
NPSR antag: neuropeptide S receptor (human) antagonism, cAMP; Potency, µM (titrated, usually from 38.3 µM), for inactives: at the highest dose activity change, negative = inhibition, usual class: inhibitors; CHO-NPSR cells, cAMP TR-FRET, antagonist mode; Q6W5P4; 220,000 tested, 1% active; AID 1461; further: potency means the concentration at half of the fitted maximal effect; nearly all actives have a fitted effect of over 50% in size
Target sequence (Q6W5P4 whole entry, looked up): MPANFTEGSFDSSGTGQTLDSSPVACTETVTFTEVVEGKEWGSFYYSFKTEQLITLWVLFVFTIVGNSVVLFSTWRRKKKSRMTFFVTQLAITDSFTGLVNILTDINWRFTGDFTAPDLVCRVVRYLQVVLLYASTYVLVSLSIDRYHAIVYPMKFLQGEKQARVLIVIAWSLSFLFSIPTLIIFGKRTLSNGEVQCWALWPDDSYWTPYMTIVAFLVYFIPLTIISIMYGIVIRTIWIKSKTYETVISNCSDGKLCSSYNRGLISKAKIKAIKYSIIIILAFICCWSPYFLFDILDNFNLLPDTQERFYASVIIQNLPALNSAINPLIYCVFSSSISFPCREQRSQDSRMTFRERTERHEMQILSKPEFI
Tau fibril ThT: tau fibrillization inhibition (ThT binding) | AID 1460 | recombinant tau K18 P301L, heparin-induced fibrillization, ThT fluorescence | Potency, µM (series often up to 57.4 µM), without a hit: at the top dose activity, negative = inhibition, usual class: inhibitors | 270,000 tested, 2.1% active; further: potency means the concentration at half of the fitted maximal effect; nearly all actives have a fitted effect of over 55% in size
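Heparin-induced (20 uM) aggregation of recombinant human K18 P301L tau, 15 uM unlabeled with 0.24 uM labeled, pH 7 acetate buffer, 6 hr at 37 C with compound. Fibrils quantified by 30 uM ThT fluorescence after 1 hr ambient incubation.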
PNC assembly inh: perinucleolar compartment assembly inhibition; PC3M PTB-GFP, PNC prevalence imaging, 16 h; hits give low values; activity change (PNC), negative = inhibition, % at 10 µM; 140,000 tested, 3.1% active; AID 2417;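 active means readout at or below -70, meaning at least 70% loss of cells showing the perinucleolar compartment, a nuclear body marking cancer cells; inconclusive means readout between -30 and a set limit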;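 further: plate controls were DMSO wells for no effect and camptothecin positive control wells for full effect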
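Read-out is percentage of cells bearing a perinucleolar compartment, from automated 20x imaging of fixed, Hoechst-stained PC3M PTB-GFP cells. Cells were seeded 4 h, then exposed 16 h to compound (23 nl of library stock) in duplicate plates.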
Tau FP inhib: inhibitors of human tau fibril formation; P10636; K18 P301L tau heparin fibrillization, Alexa594 FP, 6 h; Potency, µM (top dose mostly 57.7 µM), without a hit: at the top dose activity, negative = inhibition, usual class: inhibitors; 280,000 tested, 0.39% active; further: potency means the concentration at half of the fitted maximal effect; nearly all actives have a fitted effect of over 55% in size
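Heparin (20 uM) drove fibril formation of recombinant tau K18 P301L, 15 uM unlabeled with 0.24 uM Alexa 594 label, for 6 hr at 37 C in 100 mM sodium acetate pH 7. Fluorescence polarization (555/632 nm) read 1 hr after 30 uM ThT.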
The depositor's hits bear a star; ? = inconclusive; nt = no result given; ! = not confirmed by another sample; [ ] = dose if it differs, or a comment. Unless noted, the call rests on the fitted dose curve; in most records, active means well fitted curve in the direction sought with a large enough effect; inconclusive means small, poorly fitted or top-dose-only effect, or another doubt; inactive means no such curve, though single readings can be large; an effect the other way counts as inactive or inconclusive. Unless noted, on the % scale 0 is the no-effect control and ±100 the full control effect.

SMILES	KDM4E inh	Tau fluor counter	NPSR antag	Tau fibril ThT	PNC assembly inh	Tau FP inhib
CC1CCCN(C(=S)Nc2ccc3nc4n(c(=O)c3c2)CCCCC4)C1 (stereo not given)	?	-9%	10%	-5%	-119*	-7%
Cc1ccc(C(=O)OCC(=O)NC(=O)c2cccn2C)cc1[N+](=O)[O-]	7%	-12%	-6%[7.67 µM]	-7%	nt	1%
O=c1c(O)c(-c2ccc(O)c(O)c2)oc2cc(O)ccc12	14µM*!	?	nt	5µM*	nt	9%
CCOC(=O)C[N+](C)(C)CCOC1CC2CCC1(C)C2(C)C (stereo not given)	18µM*	-5%	-4%	-10%	nt	2%
Cc1ccc(C)c(NC(=O)CSc2nnc(-c3n[nH]c4ccccc34)o2)c1	?	-25%	-4%	-13%	13	?
CC(=O)NC(c1ccco1)c1ccc2cccnc2c1O (stereo not given)	25µM*	-10%	-6%[46.1 µM]	-16%	19	1%
O=C(COC(=O)c1cn(-c2ccccc2)nc1-c1ccccc1)Nc1ncc(Cl)cc1Cl	?	?	-32%	-4%	nt	-8%
COc1ccc(CN2C=C3C(=O)C(C)(OC(=O)C4CCCC4)C(=O)C=C3C=C2c2ccsc2)cc1 (stereo not given)	?	-7%[11.6 µM]	-22%	18µM*!	nt	?
CC1CCN(CCCCOc2ccc([N+](=O)[O-])cc2)CC1	5%	-8%	-9%[46.1 µM]	-5%	9	-4%
O=C(Nc1ccccc1)c1ccc(NCc2ccco2)c(S(=O)(=O)N2CCOCC2)c1	-12%	?	-12%[46.1 µM]	?	-88*	?
Cc1cc(C)c(NC(=O)C2C3/C=C\CCCCC32)c(C)c1 (stereo not given)	1%	-4%	0%[46.1 µM]	-7%	-15	-3%
CC(=O)C(Cl)C(=O)Nc1ccccc1 (stereo not given)	-6%	-15%	3%	25µM*	nt	?
CCCn1c(-c2ccc(F)cc2)nc2c(NC(C)CCCN(CC)CC)nc(C)nc21 (stereo not given)	?	-5%	nt	-2%	nt	-6%
COc1ccc(Nc2ccc3cc(S(=O)(=O)N4CCCC4)ccc3n2)cc1OC	nt	11µM*[quencher]	nt	?	nt	11%
N#CC1=C(N)Oc2cc(O)ccc2C1c1cccnc1 (stereo not given)	13%	10%	22%	8%	nt	5%
CCN(C(=O)c1nn(-c2ccc(OC)c(Cl)c2)c(=O)c2c1c1ccccc1n2C)c1cccc(C(F)(F)F)c1	nt	-14%	nt	1%	nt	?
CCc1ccc(NC(=O)CN(c2cccc(C)c2)S(C)(=O)=O)cc1	3%	-20%	-8%[46.1 µM]	-9%	-25	-9%
O=C1OCCC1Sc1nnc(-c2ccco2)o1 (stereo not given)	-2%	-2%	6%[46.1 µM]	0%	-100*	-1%
COc1ccc(NC(=O)c2cccs2)cn1	-3%	-20%	-33%	-13%	nt	-9%
COc1ccc(-c2ccc(/C=C3/C(=N)N4C=CSC4=NC3=O)o2)c([N+](=O)[O-])c1	?	?	-14%	1.8µM*	?	-16%
COc1ccc(OC)c(C2c3c(-c4ccc(Br)cc4)n[nH]c3C(=O)N2c2ccc(Cl)cc2)c1 (stereo not given)	nt	-18%	nt	-2%	nt	?
Cc1csc(N/N=C/c2ccc(O)c([N+](=O)[O-])c2)n1	-23%	?	10µM*	5µM*	?	-2%
COc1cc(C2C3=C(Nc4nc(N)[nH]c(=O)c42)c2ccccc2C3=O)ccc1O (stereo not given)	-6%	-27%	0%	11µM*	nt	13%
O=C(O)c1ccc(N/N=C/c2ccc3nccnc3c2)cc1	-4%	-19%	?	3.5µM*	nt	-4%
Cc1onc(-c2c(F)cccc2Cl)c1C(=O)OCC(=O)c1c[nH]c2ccccc12	-9%	18µM*[quencher]	-42%	-3%	nt	18µM*
SMILES	KDM4E inh	Tau fluor counter	NPSR antag	Tau fibril ThT	PNC assembly inh	Tau FP inhib
COc1ccc(S(=O)(=O)N2CCC(CN3C(=O)c4cccc5cccc(c45)C3=O)CC2)cc1	9%	-29%	11%	-4%	42	-11%
Cc1ccccc1NS(=O)(=O)c1ccc2[nH]cc(C(=O)N(C)Cc3ccco3)c(=O)c2c1	?	-11%	-8%[46.1 µM]	-4%	6	-4%
O=C(Nc1ccccc1)c1cnc2n(c1=O)CCS2	1%	-2%	5%	-13%	-119*	?
COc1cc(/C=C2\S/C(=N/S(=O)(=O)Cc3ccccc3)NC2=O)c([N+](=O)[O-])cc1OC	2%	-27%	-3%	?	nt	-8%
O=C(/C=C/c1ccc(F)cc1)c1cc(Br)ccc1O	7%	-10%	?	?	nt	1%
COc1ccc(-c2cnnn2-c2ccc(NC(=O)c3c(F)cccc3F)cc2)cc1	nt	-28%	nt	-3%	nt	-9%
Cc1cc([N+](=O)[O-])nn1CC(=O)N1CCc2ccccc2C1	2%	1%	8%[46.1 µM]	-2%	36	-7%
O=C1N/C(=N\S(=O)(=O)Cc2ccccc2)S/C1=C/c1cc([N+](=O)[O-])ccc1O	-5%	?	-12%	5µM*	nt	1%
COc1cccc(NC(=O)C(=O)NCCc2csc(-c3ccc(C)cc3)n2)c1	nt	-17%	nt	-12%	nt	-10%
N/C(=N\OC(=O)c1ccc(Cl)c([N+](=O)[O-])c1)c1ccccn1	-13%	?	-15%	8.9µM*	nt	-7%
O=C1CC(Nc2ccc3ccccc3c2)C(=O)N1Cc1ccccc1 (stereo not given)	-2%	?	-18%[46.1 µM]	?	43	19%
CS(=O)(=O)CCC(C(=O)OCc1ccc(Br)cc1)N1C(=O)c2ccccc2C1=O (stereo not given)	0%	-6%	15%	-3%	9	2%
Cc1cccc(NC(=O)c2cc(S(=O)(=O)N3CCc4ccccc43)ccc2F)c1C	nt	-27%	nt	-2%	nt	-11%
N#CC1=C(N)Oc2c(O)cc3ccccc3c2C1c1ccsc1 (stereo not given)	?	16µM*[quencher]	-44%	?	123	?
COc1ccccc1-c1cc(C(=O)Nc2cc(Cl)ccc2O)no1	nt	7.9µM*[quencher]	nt	-2%	nt	-11%
CCN1/C(=C/c2ccc3cc(C)ccc3[n+]2C)Sc2ccc3sccc3c21	-9%	3.2µM*[fluorescent]	?	1.6µM*	nt	4%
CCOC(=O)N1CCN(c2cc3[nH]c(=S)[nH]c3cc2F)CC1	?	-11%	-3%[46.1 µM]	?	-91*	0%
CC1(C)Cc2cccc(OCC(=O)N3CCN(S(=O)(=O)c4ccccc4F)CC3)c2O1	7%	-4%	-2%[46.1 µM]	-7%	-94*	3%
Cc1c2ccccc2nc2c(F)c(NCCO)c(F)c(F)c12	-3%	?	0%	13µM*	18	?
CCn1ccnc1CN1CCc2c([nH]c3ccccc23)C1C(C)(C)C (stereo not given)	-22%	-13%	35%	-13%	nt	-9%
CCCC(=O)Nc1ccc(NC(=O)c2cccc(OC)c2)nc1	4%	-7%	-7%[46.1 µM]	-16%	-18	0%

Screening results (PubChem)
